The values that follow come from PubChem BioAssay (NCATS).

Results filed as inconclusive are left out. A number with no mark means an inactive call. The call rests on the fitted dose curve; in most records, active means well fitted inhibition curve with a large enough effect; inconclusive means small, poorly fitted or top-dose-only effect; inactive means flat fitted curve, though single readings scatter. Where a SMILES comes first, the peptide text is derived from it. [ ]: non-standard residue; d: D form. pGlu = O=C1CC[C@@H](C(=O)O)N1
On the % scale 0 is the no-effect control and ±100 the full control effect.

In one test the test system is MCC-13. Put plainly: qHTS assay to identify novel small-molecules to repurpose for Merkel cell carcinoma treatment (AID 1296009). Further: nearly all actives have a fitted effect of over 60% in size. The note with it: MCC and control cell lines, CellTiter-Glo viability, 72 h; series mostly up to 46 µM; activity change, negative = cytotoxicity: at the top concentration. The method, boiled down:
(§1)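 Luminescence from CellTiter-Glo, read 10 min after addition at room temperature, reported viability following a 72 hr, 37 degree celsius treatment with NPC or MIPE compounds in titration; values normalized to plate controls.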
For `O=C(CCCl)NCCc1ccccc1`, the “activity change, negative = cytotoxicity” value is 15.4%.
With `Oc1ccc(CCNCCCCCCNCCc2ccccc2)cc1O`, the “activity change, negative = cytotoxicity” value is -17.7%.
In the case of `C[N+]1(C)CCC(OC(=O)C(O)(c2ccccc2)C2CCCC2)C1` (stereo not given), the “activity change, negative = cytotoxicity” value was 5.07%.
Turning to `CC(=O)Nc1ccn(C2COC(COC(=O)c3ccccc3)O2)c(=O)n1` (stereo not given), the “activity change, negative = cytotoxicity” value is -2%.
With `CCNC(=O)[C@@H]1CCCN1C(=O)[C@H](CCCN=C(N)N)NC(=O)[C@H](CC(C)C)NC(=O)CNC(=O)[C@H](Cc1ccc(O)cc1)NC(=O)[C@H](CO)NC(=O)[C@H](Cc1c[nH]c2ccccc12)NC(=O)[C@H](Cc1cnc[nH]1)NC(=O)[C@@H]1CCC(=O)N1` ([pGlu]HWSYGLRP-NHEt), the “activity change, negative = cytotoxicity” value is 4.42%.
Same read-out and setting: the same measure for `CC(C)Cc1ccc(C(C)C(=O)OCc2ccccn2)cc1` (stereo not given): -3.36%; for `CC(CC1c2ccccc2CCc2ccccc21)CN(C)C` (stereo not given): -3.38%; for `CC(C)C[C@H](NC(=O)CNC(=O)[C@H](Cc1ccc(O)cc1)NC(=O)[C@H](CO)NC(=O)[C@H](Cc1c[nH]c2ccccc12)NC(=O)[C@H](Cc1cnc[nH]1)NC(=O)[C@@H]1CCC(=O)N1)C(=O)N[C@@H](CCCN=C(N)N)C(=O)N1CCC[C@H]1C(=O)NCC(N)=O` (stereo in doubt): 3.08%.
With `CCCCCCOC(=O)NC(=N)c1ccc(NCc2nc3cc(C(=O)N(CCC(=O)OCC)c4ccccn4)ccc3n2C)cc1`, the “activity change, negative = cytotoxicity” value was -1.35%.
`Oc1cccc2[nH]ccc12`: the “activity change, negative = cytotoxicity” value is 5.5%.
With `C[N+](C)(CCOc1ccccc1)Cc1cccs1`, the “activity change, negative = cytotoxicity” value was 11.5%.
In the case of `COc1cc2nc(Cl)nc(N)c2cc1OC`, the “activity change, negative = cytotoxicity” value was -15.7%.
As for `CN1CCC(N(Cc2cccs2)c2ccccc2)CC1`, the “activity change, negative = cytotoxicity” value is -7.37%.
Same read-out and setting: the same measure for `CC[N+](CC)(CC)CCOC(=O)C(C1CCCC1)C1CCCC1`: 12.7%.
Same read-out and setting: to `C/C(=N/NC(=O)c1ccncc1)C(=O)O` belongs 8.65%; to `O=C(CCC1CCN(Cc2ccccc2)CC1)c1ccc2c(c1)NCCCC2`, -3.44%.
On the same count and under the same terms, to `C[N+]1(CC2COC(c3ccccc3)(c3ccccc3)O2)CCCCC1` (stereo not given) belongs 6.72% [at 16.1 µM]; to `CCOC(=O)c1cc(=O)c2c(OCC(COc3cccc4oc(C(=O)OCC)cc(=O)c34)OC(=O)[C@@H](N)CCCCN)cccc2o1`, 16%.
Take `C=CCOc1cc(Cl)ccc1C(=O)NCCN(CC)CC`: the “activity change, negative = cytotoxicity” value was -1.09%.
On the same count and under the same terms, the same measure for `CCOc1ncc(F)c(=O)[nH]1`: -5.42%.
As to `O=C1OC2(c3ccccc31)c1cc(I)c(O)c(I)c1Oc1c2cc(I)c(O)c1I`, the “activity change, negative = cytotoxicity” value is -10.6%.

The next test deals with MCC-26. Described as above. The settings on record: MCC and control cell lines, CellTiter-Glo viability, 72 h; series mostly up to 46 µM; activity change, negative = cytotoxicity: at the top concentration. The method, boiled down: as §1
A general note: In ATP-based viability assays light output follows the ATP content of the culture.
Regarding `Cc1cnc(NS(=O)(=O)c2ccc(N)cc2)nc1`, the “activity change, negative = cytotoxicity” value is 3.41%.
Take `CC1c2ccccc2CN1NC(=O)c1ccc(Cl)c(S(N)(=O)=O)c1` (stereo not given): the “activity change, negative = cytotoxicity” value was 4.74%.
`CCC[C@H](N[C@@H](C)C(=O)N1[C@H](C(=O)O)C[C@@H]2CCCC[C@@H]21)C(=O)OCC`: the “activity change, negative = cytotoxicity” value was -0.439%.
In the case of `N#CSCC(=O)O`, the “activity change, negative = cytotoxicity” value was 2.74%.
The same measure, in the same setting: the same measure for `CC(C)(C)C1CCC(CC2=C(O)c3ccccc3C(=O)C2=O)CC1` (stereo not given): 0.238%; for `CCOC(=O)N1CCC(Nc2ccc(Cl)cc2N)CC1`: -2.95%.
Turning to `O=C(NO)c1ccccc1`, the “activity change, negative = cytotoxicity” value is -10.7% [at 92.7 µM].
Still for that read-out and setting: to `Cc1cccc(N(C)C(=S)Oc2ccc3c(c2)CCC3)c1` belongs 5.51%.
For `Nc1nc2ccccc2n1Cc1ccc(F)cc1`, the “activity change, negative = cytotoxicity” value was -11%.
On the same count and under the same terms, to `CC(C)(c1ccc(O)cc1)c1ccc(O)cc1` belongs -1.04% [at 92.7 µM]; to `CC(=O)[C@H]1CC[C@H]2[C@@H]3C=CC4=CC(=O)CC[C@@]4(C)[C@@H]3CC[C@]12C`, -4.33%; to `O=C(OCCN1CCOCC1)c1cccnc1Nc1cccc(C(F)(F)F)c1`, -3.65%.
As to `COC(=O)c1cc(Cl)ccc1NS(=O)(=O)C(F)(F)F`, the “activity change, negative = cytotoxicity” value was 5.12%.
The same measure, in the same setting: the same measure for `CC1CC(=O)NN=C1c1ccc(NCC(C)(C)NCC(O)COc2cc(Cl)ccc2C#N)cc1` (stereo not given): -4.47%; for `c1ccc(C(O[C@H]2CCCN(CCc3ccc4c(c3)OCO4)C2)c2ccccc2)cc1`: 8.27%; for `O=C(CS(=O)Cc1ccco1)NC/C=C\COc1cc(CN2CCCCC2)ccn1` (stereo not given): -8.54%.
For the compound `CCc1cc2cc(OC)c(OC)cc2c(Cc2ccccc2)n1`, the “activity change, negative = cytotoxicity” value is 3.44%.
Consider `CCCC(=O)O[C@]1(C(=O)CC)CC[C@H]2[C@@H]3CCC4=CC(=O)CC[C@]4(C)[C@H]3[C@@H](O)C[C@@]21C`, for which the “activity change, negative = cytotoxicity” value was -16.9%.
In the case of `O=C(CCCl)NCCc1ccccc1`, the “activity change, negative = cytotoxicity” value is -3.16%.
In the case of `Oc1ccc(CCNCCCCCCNCCc2ccccc2)cc1O`, the “activity change, negative = cytotoxicity” value is -12.4%.
`C[N+]1(C)CCC(OC(=O)C(O)(c2ccccc2)C2CCCC2)C1` (stereo not given): the “activity change, negative = cytotoxicity” value was -3.73%.
On to `CC(=O)Nc1ccn(C2COC(COC(=O)c3ccccc3)O2)c(=O)n1` (stereo not given), for which the “activity change, negative = cytotoxicity” value is -8.05%.
In the case of `CCNC(=O)[C@@H]1CCCN1C(=O)[C@H](CCCN=C(N)N)NC(=O)[C@H](CC(C)C)NC(=O)CNC(=O)[C@H](Cc1ccc(O)cc1)NC(=O)[C@H](CO)NC(=O)[C@H](Cc1c[nH]c2ccccc12)NC(=O)[C@H](Cc1cnc[nH]1)NC(=O)[C@@H]1CCC(=O)N1` ([pGlu]HWSYGLRP-NHEt), the “activity change, negative = cytotoxicity” value was 5.39%.
Turning to `CC(C)Cc1ccc(C(C)C(=O)OCc2ccccn2)cc1` (stereo not given), the “activity change, negative = cytotoxicity” value was -1.82%.
Still for that read-out and setting: to `CC(CC1c2ccccc2CCc2ccccc21)CN(C)C` (stereo not given) belongs -6.59%.
Still for that read-out and setting: the same measure for `CC(C)C[C@H](NC(=O)CNC(=O)[C@H](Cc1ccc(O)cc1)NC(=O)[C@H](CO)NC(=O)[C@H](Cc1c[nH]c2ccccc12)NC(=O)[C@H](Cc1cnc[nH]1)NC(=O)[C@@H]1CCC(=O)N1)C(=O)N[C@@H](CCCN=C(N)N)C(=O)N1CCC[C@H]1C(=O)NCC(N)=O` (stereo in doubt): 0.114%.
Turning to `CCCCCCOC(=O)NC(=N)c1ccc(NCc2nc3cc(C(=O)N(CCC(=O)OCC)c4ccccn4)ccc3n2C)cc1`, the “activity change, negative = cytotoxicity” value is 8.09%.
Same read-out and setting: to `Oc1cccc2[nH]ccc12` belongs 4.22%.
`C[N+](C)(CCOc1ccccc1)Cc1cccs1`: the “activity change, negative = cytotoxicity” value is -13.5%.
The same measure, in the same setting: the same measure for `COc1cc2nc(Cl)nc(N)c2cc1OC`: 4.94%; for `CN1CCC(N(Cc2cccs2)c2ccccc2)CC1`: -19%; for `CC[N+](CC)(CC)CCOC(=O)C(C1CCCC1)C1CCCC1`: 2.84%.
On to `C/C(=N/NC(=O)c1ccncc1)C(=O)O`, for which the “activity change, negative = cytotoxicity” value was -1.84%.
On the same count and under the same terms, the same measure for `O=C(CCC1CCN(Cc2ccccc2)CC1)c1ccc2c(c1)NCCCC2`: -0.365%; for `C[N+]1(CC2COC(c3ccccc3)(c3ccccc3)O2)CCCCC1` (stereo not given): -3.61% [at 16.1 µM]; for `CCOC(=O)c1cc(=O)c2c(OCC(COc3cccc4oc(C(=O)OCC)cc(=O)c34)OC(=O)[C@@H](N)CCCCN)cccc2o1`: 5.64%.
Consider `C=CCOc1cc(Cl)ccc1C(=O)NCCN(CC)CC`, for which the “activity change, negative = cytotoxicity” value was 10%.
For `CCOc1ncc(F)c(=O)[nH]1`, the “activity change, negative = cytotoxicity” value is 7.29%.
As for `O=C1OC2(c3ccccc31)c1cc(I)c(O)c(I)c1Oc1c2cc(I)c(O)c1I`, the “activity change, negative = cytotoxicity” value is -4.46%.
